Measurements from PubChem BioAssay AID604 (The Scripps Research Institute Molecular Screening Center, 2007).
In all, about 60,000 compounds went through this assay and about 210 (0.35%) were called active. The entries come from a sample that favours actives as a whole. A number with no mark means an inactive call.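 How the source made its calls: active means inhibition above the screen-wide mean inhibition plus 3 SD (cut at about 18% in these data); inactive means the rest.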

Each molecule was assayed against Rho-associated protein kinase 2 (Homo sapiens) (UniProt O75116) (assay: inhibitors of human ROCK2 kinase, primary screen, biochemical, high-throughput, luminescence (AID 604;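 further: plate controls were DMSO wells for no effect and Y-27632 control wells after no-enzyme background subtraction for full effect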)). Conditions: purified ROCK2, Kinase-Glo ATP depletion luminescence; at 6 µM; hits give high values.
Chain of Rho-associated protein kinase 2 (Homo sapiens) (O75116 whole entry, looked up): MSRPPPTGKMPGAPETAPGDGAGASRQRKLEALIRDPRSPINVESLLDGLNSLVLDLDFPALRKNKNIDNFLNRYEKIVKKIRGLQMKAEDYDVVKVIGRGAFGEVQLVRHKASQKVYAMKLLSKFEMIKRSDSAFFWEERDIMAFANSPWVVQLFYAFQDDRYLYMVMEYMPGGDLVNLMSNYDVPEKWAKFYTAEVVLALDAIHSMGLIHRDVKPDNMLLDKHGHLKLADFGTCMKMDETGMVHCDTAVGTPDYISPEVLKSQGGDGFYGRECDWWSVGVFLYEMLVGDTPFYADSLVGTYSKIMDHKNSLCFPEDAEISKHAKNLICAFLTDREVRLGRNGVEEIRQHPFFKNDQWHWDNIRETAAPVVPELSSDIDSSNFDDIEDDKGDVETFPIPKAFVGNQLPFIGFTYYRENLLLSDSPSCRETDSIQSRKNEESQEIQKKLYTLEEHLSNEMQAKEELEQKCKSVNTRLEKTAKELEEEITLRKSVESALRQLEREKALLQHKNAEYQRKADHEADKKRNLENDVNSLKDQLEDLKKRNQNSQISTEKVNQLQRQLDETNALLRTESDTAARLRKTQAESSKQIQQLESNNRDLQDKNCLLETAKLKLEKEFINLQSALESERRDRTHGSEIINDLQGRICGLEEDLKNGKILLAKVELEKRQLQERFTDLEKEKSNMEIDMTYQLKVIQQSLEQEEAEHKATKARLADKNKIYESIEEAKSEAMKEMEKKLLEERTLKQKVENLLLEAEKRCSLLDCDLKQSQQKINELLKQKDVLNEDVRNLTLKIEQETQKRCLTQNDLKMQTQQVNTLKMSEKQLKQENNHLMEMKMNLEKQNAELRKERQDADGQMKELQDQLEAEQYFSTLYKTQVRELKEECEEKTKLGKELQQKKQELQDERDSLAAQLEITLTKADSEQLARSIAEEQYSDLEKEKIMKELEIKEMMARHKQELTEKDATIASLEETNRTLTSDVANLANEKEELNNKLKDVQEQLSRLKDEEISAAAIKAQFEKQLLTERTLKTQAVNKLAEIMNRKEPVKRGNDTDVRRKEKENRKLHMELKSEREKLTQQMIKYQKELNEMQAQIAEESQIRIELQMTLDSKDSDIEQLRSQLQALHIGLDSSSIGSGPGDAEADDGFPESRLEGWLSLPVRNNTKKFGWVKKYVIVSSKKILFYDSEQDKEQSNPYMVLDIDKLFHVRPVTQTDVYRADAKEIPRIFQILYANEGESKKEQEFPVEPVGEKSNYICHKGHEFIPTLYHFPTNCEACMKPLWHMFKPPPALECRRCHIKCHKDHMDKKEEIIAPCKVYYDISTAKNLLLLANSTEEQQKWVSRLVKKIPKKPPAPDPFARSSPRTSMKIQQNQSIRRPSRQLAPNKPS
In the case of CN(C)Cc1c(O)ccc2occ(C(O)c3ccccc3)c12 (stereo not given), the inhibition is reported as 2%.
In the case of COc1ccc(OC)c(NC(=O)CN2CCN(C(=O)c3ccco3)CC2)c1, the inhibition is reported as 0.1%.
With C#CCN1CC(C)/C(=N/O)CC1C (stereo not given) the inhibition was 3.7%.
Work on CCOCCCNC(=O)c1c[nH]c2cc(C)ccc2c1=O yielded an inhibition of -0.3%.
Molecule O=C(NCc1ccco1)C1CCCN(S(=O)(=O)c2cnc[nH]2)C1 (stereo not given) has an inhibition of 3.2%.
Molecule CCOC(=O)c1csc(NC(=O)c2ccc(S(=O)(=O)N3CCCC3)cc2)n1 has an inhibition of -1.1%.
Cc1cc(NC(=O)CCC(=O)N(c2cccc(F)c2)C(C(=O)NC2CCCC2)c2ccncc2)no1 (stereo not given) gave an inhibition of 4%.
In the case of COc1cc2c(cc1OC)C(c1ccncc1)CC(=O)N2 (stereo not given), the inhibition is reported as 9.6%.
Work on O=C(CSc1ncccn1)NCCc1ccccc1 yielded an inhibition of 6.2%.
Molecule Cc1noc(COc2ccccc2OCC(O)CNC(C)(C)C)n1 (stereo not given) has an inhibition of 1.2%.
For O=C(CSc1nnc(-c2cccnc2)n1Cc1ccco1)c1ccc(Cl)cc1, the inhibition was 2.8%.
Work on CCN(CC(=O)NCc1cccs1)c1nnnn1-c1ccccc1 yielded an inhibition of -4.6%.
With COc1cc(=O)[nH]c(=O)n1C(=O)Cc1ccccc1 the inhibition was -0.6%.
CN(C)/C=C1\C=C(c2ccccc2)OC1=O gave an inhibition of 0.1%.
Molecule Cc1nnc(NC2=NCCCCC2)o1 has an inhibition of -0.7%.
Molecule COCCN1C(=O)c2oc3c(C)cc(C)cc3c(=O)c2C1c1cccc(O)c1 (stereo not given) has an inhibition of -3%.
NC(=O)C1CCN(C2OC(=O)c3ccccc32)CC1 (stereo not given) showed an inhibition of 7.4%.
In the case of O=C(CN1CCOCC1)Nc1cc(Cl)ccc1Cl, the inhibition is reported as 2.5%.
CCCC(=O)Nc1ccc2c(c1)nc1n2CCSC1 was tested, and the inhibition was -0.6%.
Work on CC(=O)Cc1nsc(NC(=O)c2ccc(COc3ccc(C)cc3)o2)n1 yielded an inhibition of 2.4%.
For O=C(C1=C(O)C(=O)N(c2ncccn2)C1c1cccs1)c1ccco1 (stereo not given), the inhibition was -11.1%.
O=C(NCCCN1CCN(Cc2ccccc2)CC1)C1CCN(S(=O)(=O)N2CCCC2)CC1 was tested, and the inhibition was 2.6%.
Molecule O=C(CC1Oc2ccccc2NC1=O)NCCCN1CCN(Cc2ccccc2)CC1 (stereo not given) has an inhibition of 0.1%.
Molecule CC(=C1C(=O)c2ccccc2C1=O)N1CCN(c2ccccn2)CC1 has an inhibition of 7.8%.
Molecule O=C1c2oc3ccccc3c(=O)c2C(c2cccc(O)c2)N1c1ccccn1 (stereo not given) has an inhibition of 1%.
Molecule COc1cccc(N2CCN(C(=O)C3CCCN(S(=O)(=O)c4cnc[nH]4)C3)CC2)c1 (stereo not given) has an inhibition of 3.3%.
With CCCOc1ccc(N2CC(C(=O)Nc3ccccn3)CC2=O)cc1 (stereo not given) the inhibition was 2.5%.
In the case of CCC1(C)N(O)C(C)(C)C(c2ccc(OC)cc2)=[N+]1[O-] (stereo not given), the inhibition is reported as 2.5%.
CCCOC(=O)c1cc2ccccc2oc1=O was tested, and the inhibition was 0.3%.
Molecule CC(=O)c1ccc(NC(=O)N[C@@H](Cc2ccccc2)C(=O)O)cc1 has an inhibition of -0.8%.
Work on CCOC(=O)N1CCN(Cc2nc3c(c(=O)n(C)c(=O)n3C)n2Cc2ccccc2)CC1 yielded an inhibition of 2.4%.
For CC1=C(C(=O)OCc2ccccc2)C(c2ccco2)n2ncnc2N1 (stereo not given), the inhibition was -9.2%.
For CCc1c(C)nc(N2CCN(Cc3ccccc3)CC2)[nH]c1=O, the inhibition was -0.6%.
Molecule CCCCN(C)C(=O)c1ccc2c(c1)N(CC)C(=O)c1ccccc1S2(=O)=O has an inhibition of -4.8%.
Work on Fc1cnc(N2CCOCC2)nc1NCc1ccccc1 yielded an inhibition of -0.4%.
O=C(O)CCSc1nnc(-c2ccccc2)n1-c1ccccc1 was tested, and the inhibition was 2.5%.
Work on COc1ccc(C2CC(c3ccc(C)cc3)Nc3nc(N)nn32)cc1 (stereo not given) yielded an inhibition of -2.6%.
For Brc1cnc(N2CCCC2)nc1N1CCCCC1, the inhibition was 2%.
Work on CCCn1cc(SCC(N)=O)c2ccccc21 yielded an inhibition of 4.9%.
For O=C(Nc1nc(-c2ccncc2)cs1)C1COc2ccccc2O1 (stereo not given), the inhibition was 114% (active).
With CCc1ccc2oc(-c3ccc(N)cc3)nc2c1 the inhibition was 4.1%.
In the case of Cc1cc(C)nc(SCc2ccccc2C#N)n1, the inhibition is reported as 6%.
In the case of Cc1ccc(S(=O)(=O)N2CCCC2C(=O)NCc2ccco2)cc1 (stereo not given), the inhibition is reported as -1.2%.
Molecule COc1ccc(N2C(=O)C3CCCN3C2c2cccs2)cc1 (stereo not given) has an inhibition of -2.8%.
With Cc1c(C(=O)N2CC(C)OC(C)C2)sc2nc(-c3ccccc3)cn12 (stereo not given) the inhibition was 8.6%.
Work on COc1ccc(-n2c(SCC(=O)Nc3ccc4c(c3)OCO4)nnc2C(C)N2CCCCC2)cc1 (stereo not given) yielded an inhibition of 1%.
For COc1cc(N=Cc2c(O)[nH]c3ccccc23)cc(OC)c1OC, the inhibition was 58.4% (active).
With Fc1ccc(Cn2nnnc2C(c2cccs2)N2CCCCCC2)cc1 (stereo not given) the inhibition was 4.1%.
Molecule CCCc1nc(SCC(=O)Nc2ccccc2OC)c2c(=O)n(C)c(=O)n(C)c2n1 has an inhibition of 1.6%.
CCSc1ncnc2c(C#N)c3n(c12)CCCCC3 was tested, and the inhibition was 3%.
With O=c1[nH]c(=O)n(Cc2ccco2)c2c1C(C(F)(F)F)(C(F)(F)F)N=C(c1ccco1)N2 the inhibition was 5%.
CCOc1ccc(CCNC(=O)C(CC)n2nc(C)n3c(cc4sccc43)c2=O)cc1OCC (stereo not given) gave an inhibition of -3.8%.
With CC(C(=O)N1CCOCC1)N1c2cccc3cccc(c23)S1(=O)=O (stereo not given) the inhibition was 11.3%.
With CCOc1ncccc1C(=O)OCc1cn2cc(Cl)ccc2n1 the inhibition was 12.7%.
In the case of CCOc1ccccc1NC(=O)CCc1ccc(C)o1, the inhibition is reported as 0.9%.
O=[n+]1c2c(n([O-])c3cc(Br)ccc31)CCC2 showed an inhibition of -5%.
CCCCCCn1c(CN2CCCCC2)nc2c1c(=O)n(C)c(=O)n2C was tested, and the inhibition was -1.3%.
Work on COc1ccc(C(=O)Nc2c(N)nc(SCC(=O)N3CCC(C)CC3)[nH]c2=O)cc1OC yielded an inhibition of 1.5%.
Work on C=CCn1c(=S)[nH]c2nc3c(cc2c1=O)COC(C)(C)C3 yielded an inhibition of 8%.
With O=C(OCC(=O)N1CCCC1)c1ccco1 the inhibition was 3.5%.
Molecule O=C(/C(=N\O)n1cncn1)c1ccc(Br)cc1Br has an inhibition of -2.8%.
With O=C(Nn1cnc2ccccc2c1=O)c1ccc(F)cc1Cl the inhibition was 4.2%.
Cc1cc(Nc2ccccc2)n(CCC#N)n1 was tested, and the inhibition was 4.6%.
CCCCC(=O)Nc1ccc2c(c1)OCCO2 showed an inhibition of -1.9%.
O=C(Nc1ccccc1F)c1cc(S(=O)(=O)N2CCCCC2)cs1 showed an inhibition of 9.5%.
C=CCn1c(C)cc(C(=O)CN2C(=O)c3ccccc3C2=O)c1C gave an inhibition of 2.5%.
Cc1ccc2[nH]c(=O)c(COC(=O)c3ccccn3)cc2c1 was tested, and the inhibition was 6.5%.
COc1ccc2[nH]c3ccc(OC)cc3c2c1 gave an inhibition of 5.6%.
For COc1ccc(N=Cc2c(O)[nH]c3ccccc23)cc1OC, the inhibition was 36.8% (active).
c1ccc2c(NCC3CCCO3)nc(-c3ccncc3)nc2c1 (stereo not given) gave an inhibition of 5.5%.
In the case of CC(C)=C(NC(=O)c1ccco1)C(=O)NCCc1nc2ccccc2[nH]1, the inhibition is reported as 1.2%.
Cc1ccc(O)c(NC(=O)COc2cc(C)ccc2C)c1 gave an inhibition of 3.2%.
O=C(Nc1ccn(Cc2ccc(F)cc2)n1)c1ccncc1 gave an inhibition of 18.1%.
With CC(C)OC(=O)C(C#N)c1nc2ccccc2nc1N1CCN(Cc2ccc3c(c2)OCO3)CC1 (stereo not given) the inhibition was 3.1%.
For O=C(CSc1nnc(-c2ccco2)n1Cc1ccccc1)NC(=O)NCc1ccco1, the inhibition was 5.5%.
With CCC(Sc1nncn1C)C(=O)Nc1nnc(-c2ccc(Cl)cc2)s1 (stereo not given) the inhibition was 3.6%.
For CC1CCCN(c2ccc(C(=O)NCCc3ccccc3)cn2)C1 (stereo not given), the inhibition was 7.3%.
For O=c1c(-c2ccc3c(c2)OCCO3)c(C(F)(F)F)oc2cc(O)cc(O)c12, the inhibition was -3.1%.
Work on Cc1cc(=O)[nH]c(SCC(=O)N2c3ccccc3CC2C)n1 (stereo not given) yielded an inhibition of -3.6%.
In the case of O=C(NCc1cccnc1)c1ccc(CS(=O)(=O)c2ccc(Br)cc2)o1, the inhibition is reported as 1.6%.
For O=C(C(NS(=O)(=O)c1cccc2nsnc12)c1ccccc1)N1CCN(c2ccccn2)CC1 (stereo not given), the inhibition was 6.9%.
O=C(c1cccs1)N(C(=O)c1cccs1)c1ccccn1 showed an inhibition of 3.6%.
C[C@H](NC(=O)NCCc1ccccc1)C(=O)O showed an inhibition of 4.7%.
CC(C)OCCCNc1nc2c(c(=O)n(Cc3ccccc3F)c(=O)n2C)n1C showed an inhibition of -0.3%.
CC(=O)Nc1nonc1-c1nc2ccccc2n1Cc1ccccn1 was tested, and the inhibition was 2.3%.
For CCOc1cc(S(=O)(=O)NCc2ccc3c(c2)OCO3)ccc1F, the inhibition was 0.8%.
N#CCCN1CCN(S(=O)(=O)c2ccc(S(=O)(=O)NC3CC3)cc2)CC1 was tested, and the inhibition was 1.7%.
CCCC(=O)N1CCc2[nH]c3ccccc3c2C1 showed an inhibition of 14.9%.
With CC(C)C1Cc2c(sc3c2c(=O)n(-c2ccccc2)c2nncn32)CO1 (stereo not given) the inhibition was 5.5%.
Molecule Cc1ccc(N(CC(O)CN2CCCC2)S(=O)(=O)c2ccccc2)cc1 (stereo not given) has an inhibition of 1.4%.
Cc1cccc(NC(=O)CSc2nnc(CCCCCNC(=O)OC(C)(C)C)o2)c1C showed an inhibition of 3.8%.
In the case of CCn1c(SCC(=O)Nc2cc(C)c(Cl)cc2OC)nnc1-c1ccco1, the inhibition is reported as 3.2%.
With CC1CCC(NS(=O)(=O)c2ccc3c(c2)n(C)c(=O)c(=O)n3C)CC1 (stereo not given) the inhibition was 3.2%.
With CC1Cc2ccccc2N1C(=O)CSc1nnc(-c2ccc(S(=O)(=O)N3CCCCC3)cc2)o1 (stereo not given) the inhibition was -4.4%.
Molecule Cc1nn(Cc2ccc(Cl)c(Cl)c2)c(C)c1NC(=O)c1cc(C2CC2)on1 has an inhibition of -8.2%.
Cc1ccc(C2c3c(oc4ccc(C)cc4c3=O)C(=O)N2CCCN2CCOCC2)cc1 (stereo not given) showed an inhibition of -2.1%.
In the case of O=C1C=C(NCCNc2c(F)c(F)c(CO)c(F)c2F)CCC1, the inhibition is reported as 1.5%.
Molecule COc1cc2c(cc1NC(=O)CN1CCN(S(=O)(=O)c3ccc(F)cc3)CC1)oc1ccccc12 has an inhibition of 3.5%.
Molecule Cc1ccc(C(=O)NCC2CCCO2)o1 (stereo not given) has an inhibition of 4.3%.
In the case of CCn1c(=N)n(CC(=O)c2cccc(OC)c2)c2ccccc21, the inhibition is reported as -1.1%.
